# NCOA3 inh = SRC3 coactivator transcriptional activity inhibitors, primary screen, cell-based, luminescence; Nuclear receptor coactivator 3 (Homo sapiens), Q9Y6Q9; HEK293 GAL4-SRC3 luciferase reporter; inhibition, % at 3.6 µM; 360,000 tested, 0.17% active; AID 588352, 2011;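 active means inhibition above a per-campaign cutoff, the mean of all compounds plus 3 SD, cut at about 60% in these data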;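 further: 0% = DMSO-treated cells and 100% = gossypol-treated cells at 36 µM; higher means less SRC3-driven luciferase light from the GAL4 reporter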
# Target sequence (Q9Y6Q9 whole entry, looked up, the tested form may be a part): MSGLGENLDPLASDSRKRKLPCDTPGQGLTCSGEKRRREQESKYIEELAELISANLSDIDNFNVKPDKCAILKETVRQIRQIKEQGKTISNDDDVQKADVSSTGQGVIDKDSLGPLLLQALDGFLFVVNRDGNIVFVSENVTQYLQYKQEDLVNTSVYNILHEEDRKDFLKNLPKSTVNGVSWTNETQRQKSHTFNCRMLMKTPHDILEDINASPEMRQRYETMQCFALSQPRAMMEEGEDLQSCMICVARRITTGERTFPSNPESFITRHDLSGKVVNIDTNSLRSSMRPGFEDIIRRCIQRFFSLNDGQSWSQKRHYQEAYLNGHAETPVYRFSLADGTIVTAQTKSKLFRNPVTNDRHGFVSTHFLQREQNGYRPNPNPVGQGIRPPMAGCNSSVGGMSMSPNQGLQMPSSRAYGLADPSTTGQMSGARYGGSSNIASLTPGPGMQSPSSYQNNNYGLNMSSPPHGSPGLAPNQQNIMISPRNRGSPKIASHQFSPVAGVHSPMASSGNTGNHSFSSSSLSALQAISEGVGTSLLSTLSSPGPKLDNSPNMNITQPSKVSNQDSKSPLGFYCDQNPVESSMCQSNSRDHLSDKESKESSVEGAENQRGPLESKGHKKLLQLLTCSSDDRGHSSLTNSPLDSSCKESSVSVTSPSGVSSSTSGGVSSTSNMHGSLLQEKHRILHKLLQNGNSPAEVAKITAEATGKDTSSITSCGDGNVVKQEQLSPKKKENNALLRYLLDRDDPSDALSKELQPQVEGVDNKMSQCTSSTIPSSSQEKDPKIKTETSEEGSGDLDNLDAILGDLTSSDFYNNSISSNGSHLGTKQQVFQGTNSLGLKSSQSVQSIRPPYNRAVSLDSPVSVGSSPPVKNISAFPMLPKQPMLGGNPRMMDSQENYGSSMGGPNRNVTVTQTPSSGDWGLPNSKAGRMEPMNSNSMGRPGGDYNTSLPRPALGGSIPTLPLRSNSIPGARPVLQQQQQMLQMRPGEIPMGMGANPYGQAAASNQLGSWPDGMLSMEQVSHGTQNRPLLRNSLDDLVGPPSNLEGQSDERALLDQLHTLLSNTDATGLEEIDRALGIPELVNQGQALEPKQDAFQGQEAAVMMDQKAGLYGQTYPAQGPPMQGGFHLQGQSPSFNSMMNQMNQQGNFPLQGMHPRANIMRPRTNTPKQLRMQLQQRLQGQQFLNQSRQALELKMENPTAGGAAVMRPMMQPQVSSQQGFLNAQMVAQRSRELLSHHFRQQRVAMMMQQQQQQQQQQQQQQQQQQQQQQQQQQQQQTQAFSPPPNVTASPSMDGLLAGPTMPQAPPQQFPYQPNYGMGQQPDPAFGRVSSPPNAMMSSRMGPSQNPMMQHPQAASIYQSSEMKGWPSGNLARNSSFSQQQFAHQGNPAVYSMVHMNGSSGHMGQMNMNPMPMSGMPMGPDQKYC
# NR5A2 inv ag = LRH-1 (NR5A2) inverse agonists, primary screen, cell-based, luminescence, HEK293T, StAR-luciferase reporter; LRH-1 transfected, 24 h; inhibition, % at 3.6 µM; 360,000 tested, 0.13% active;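 active means inhibition above the mean inhibition of all tested compounds plus 3 SD, cut at about 73% in these data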;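 further: 0% = DMSO wells and 100% = reporter-only cells lacking LRH-1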
# NCOA2 inhibitor = inhibition of GAL4-SRC2 driven luciferase reporter, primary screen, SRC2 inhibitor project, cell-based, luminescence; AID 651957, 2012; HEK293 GAL4-SRC2 luciferase reporter; 370,000 tested, 0.17% active; inhibition, % at 9 µM;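 active means inhibition above the mean inhibition of all tested compounds plus 3 SD, set per campaign, cut at about 52% in these data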;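 further: 0% = DMSO treated cells and 100% = cells given Gossypol at 36 µM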
# COUP-TFII inh = NR2F2 transcriptional activity inhibitors, primary screen, cell-based, luciferase reporter, HEK293T, luminescence; HEK293T NGFI-A luciferase reporter; 370,000 tested, 0.7% active; inhibition, % at 8.6 µM;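 active means inhibition above a per-plate cutoff, mean inhibition of test wells between control levels plus 3 SD, cut at about 38% in these data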;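 further: cells cotransfected with COUP-TFII expression vector driving the NGFI-A reporter; 0% = median of COUP-TF2 test wells and 100% = reporter-only cells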
# Gli-Sufu block = Gli-Sufu pathway antagonists, primary screen, luciferase luminescence, Sufu-KO-LIGHT cells, uHTS; Sufu-KO-LIGHT fibroblasts, Gli luciferase reporter luminescence; inhibition, % at 5 µM; 340,000 tested, 0.74% active;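 active means inhibition above about 55%, limit read from the data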;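 further: 0% = DMSO-treated cells and 100% = wells with medium but no cells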
# NCOA1 inh = SRC1 coactivator transcriptional activity inhibitors, primary screen, cell-based, luminescence; HEK293 GAL4-SRC1 luciferase reporter; inhibition, % at 3.6 µM; 360,000 tested, 0.12% active;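 active means inhibition above the campaign mean plus 3 SD, with each screening campaign given its own cutoff, cut at about 60% in these data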;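 further: 0% = DMSO treated cells and 100% = gossypol at 36 µM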
# Gli-Sufu confirm = Gli-SUFU pathway antagonists, confirmation, single concentration, luciferase luminescence, Sufu-KO-LIGHT cells | Gli luciferase reporter | inhibition, % at 5 µM | 2,500 tested, 40% active | shares compounds with Gli-Sufu block;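 active means mean inhibition at 5 µM reaching about 45%, limit read from the data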;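 further: plate controls were DMSO-treated cells for no effect and wells lacking cells for full effect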
# Gli cytotox = cytotoxicity in Sufu-KO-LIGHT cells, confirmation, cytotoxicity control for Gli-SUFU antagonist project, cell-based, ATP luminescence, single concentration. shares compounds with Gli-Sufu block. cytotoxicity, % at 5 µM. 2,500 tested, 32% active. AID 651994, 2013;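 active means mean cytotoxicity at 5 µM above about 25%, limit read from the data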;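 further: cells exposed to compound overnight for roughly 16 to 18 hours; plate controls were DMSO wells with cells for no effect and medium without cells for full effect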
# Wnt3a cs = Wnt3a reporter signal inhibition, confirmation, counter-screen for Gli-SUFU antagonist project, Wnt-LIGHT cells, luminescence, single concentration; shares compounds with Gli-Sufu block; Wnt3a-driven luciferase reporter; inhibition, % at 6.25 µM; 2,500 tested, 20% active; AID 651995, 2013;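 active means mean inhibition above about 25%, limit read from the data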
# An asterisk follows results filed as active; x = not tested or not shown. Sampled rows, rich in hits. Any-hit rate of the full collection: about 1.3%.
SMILES,NCOA3 inh,NR5A2 inv ag,NCOA2 inhibitor,COUP-TFII inh,Gli-Sufu block,NCOA1 inh,Gli-Sufu confirm,Gli cytotox,Wnt3a cs
CC1=CC(C)(C)Nc2ccc(OC(=O)c3cccnc3)cc21,-8,22,39,9,5,-4,x,x,x
CC(C)(C)c1ccc(OCCCN2CCCC2)cc1,-1,17,2,-34,57*,18,25,-2,-27
COc1ccc(N2CCN(S(=O)(=O)c3ccc(OC)c(C(=O)N4CCCC4)c3)CC2)cc1,0,2,14,-8,70*,-3,10,16,-23
COc1ccccc1NCC(=O)n1nc(C)cc1C,-4,0,21,-6,51,-7,22,5,-4
OC(CN1CCN(c2cccc(Cl)c2)CC1)c1ccc(F)cc1 (stereo unspecified),-20,23,11,9,69*,4,21,14,-53
S=C(Nc1ccc(Cl)cc1)NC1CC2CCCC(C1)N2C1CC1 (stereo unspecified),7,-1,15,3,5,-31,x,x,x
COc1ccc(NC(=O)c2cccc(N3C(=O)C4C5C=CC(C6CC56)C4C3=O)c2)c(OC)c1 (stereo unspecified),-11,2,-16,9,56*,-1,29,-3,9
CN(C)S(=O)(=O)c1cccc(-c2nn(-c3ccccc3)cc2/C=C(/C#N)C(=O)NCc2ccco2)c1,13,8,0,-5,83*,-5,30,8,14
COc1ccc(C(=O)CSc2nnc(-c3ccccc3)n2-c2ccc(Cl)cc2)cc1,x,x,4,-6,x,x,x,x,x
COC(=O)[C@@]12CCCCC3=C1N(CCC3)C(=O)[C@H]2CC(=O)N1CCCCC1,x,x,0,-1,x,x,x,x,x
COc1ccccc1NC(=O)c1ccc2c(c1)N(CC#N)C(=O)C(C)(C)O2,-8,10,-18,2,52,-9,23,2,-21
COC1=C[C@H](C(=O)N[C@H]2CCCC[C@@H]2NC(C)=O)[C@H](C)[C@@H](c2ccccc2)CC1=O,x,x,-5,-21,x,x,x,x,x
CC(C)CN1C(=O)C[C@]2(C(=O)N(C)c3ccc(NS(=O)(=O)c4ccc(F)cc4)cc32)C1c1ccccc1 (stereo partly specified),x,x,-19,9,x,x,x,x,x
CN1CCN(C(=O)c2cc3ccccc3[nH]2)CC1,-11,20,-17,12,53,-14,14,14,-7
CCCCC(=O)Nc1cc([N+](=O)[O-])ccc1Cl,-1,-7,5,11,92*,-12,14,11,33*
COc1ccc(N2CCN(CCCNC(=O)COc3ccc(C)cc3)CC2)cc1,x,x,2,-8,x,x,x,x,x
CCCC[C@H](C(=O)N(C)c1ccccc1)[C@@H](O)c1ccc(C(C)=O)cc1,x,x,-10,-11,x,x,x,x,x
O=C(O)c1cc2c(N3CCC(Cc4ccccc4)CC3)ncnc2s1,3,7,5,-7,2,-15,x,x,x
CCCOc1ccccc1N/C(N)=N/c1nc(C)cc(C)n1,-3,-10,9,13,24,0,x,x,x
O=C(COC(=O)c1ccc2[nH]c3c(c2c1)CCCC3)Nc1ccccc1Cl,11,-5,-6,5,51,-8,47*,7,-23
CC1CCN(C(=S)Nc2ccc(F)cc2)CC1,24,14,-7,4,64*,15,15,22,-9
O=C1c2cccnc2C(=O)N1CO,13,1,-36,1,4,0,x,x,x
COc1cc(-c2noc(C)c2/C=C/c2ccc(OC(C)=O)cc2)cc(OC)c1OC,5,40,-3,-96,53,-9,69*,58*,5
O=C(Nc1ccc(F)cc1)OCc1cn(Cc2cc(F)cc(F)c2)nn1,x,x,12,-2,x,x,x,x,x
O=c1[nH]cnc2c1ncn2C1OC(CO)C(O)C1O (stereo unspecified),9,-9,4,4,4,4,x,x,x
SMILES,NCOA3 inh,NR5A2 inv ag,NCOA2 inhibitor,COUP-TFII inh,Gli-Sufu block,NCOA1 inh,Gli-Sufu confirm,Gli cytotox,Wnt3a cs
CC(=O)N1c2ccccc2C(=O)NCC1C(=O)NC(C)(C)C (stereo unspecified),x,x,-3,8,x,x,x,x,x
CN(C(=O)c1cccc(NC(=O)Cc2ccc(NC(=O)C3CCCN(C(=O)CCc4ccccc4)C3)cc2)c1)C1CC1 (stereo unspecified),2,17,8,10,11,12,x,x,x
CCOC(=O)c1c(C)n(-c2ccc(F)cc2)c2ccc(O)cc12,5,3,x,x,-2,9,x,x,x
Oc1ccc(/C=N/Nc2nc(N3CCCC3)nc(N3CCCC3)n2)cc1O,-23,-10,-1,-12,64*,-12,51*,23,83*
COC(=O)C1CN(Cc2ccccc2)CCS(=O)(=O)N1Cc1ccc(C(F)(F)F)cc1 (stereo unspecified),x,x,-2,14,x,x,x,x,x
CC(C)=CCC/C(C)=C/CN1C(=O)N(c2ccc(F)cc2)[C@H]2C[C@@H](c3ccccc3)[C@@H](C)[C@@H](C(=O)N3CCOCC3)C[C@H]21,x,x,15,1,x,x,x,x,x
Fc1ccc(-c2n[nH]c(=S)n2N=Cc2cccc(OCc3ccccc3)c2)cc1,x,x,-9,-9,x,x,x,x,x
CC(=O)Nc1ccc(NS(=O)(=O)c2ccc(-c3cnc(C4CC4)o3)cc2)cc1,9,28,15,5,-9,-36,x,x,x
COc1cc2c(cc1OC)C(COc1ccccc1OC)N(C(=O)c1ccco1)CC2 (stereo unspecified),4,0,8,8,62*,-3,26,8,5
CC(=O)Nc1ccc(S(=O)(=O)N2CCC(C(N)=O)(N3CCCCC3)CC2)cc1,-8,9,-38,-6,55*,-103,30,-1,14
O=C1CCCc2ccccc2N1Cc1ccc(F)cc1,14,-14,-22,10,3,7,x,x,x
